# Inconclusive results are not listed. A call without a number means that no potency is given here. Unmarked numbers belong to inactive results. Active and inactive are the calls of the source. Calls come from the whole dose curve; as a rule, active = well fitted curve in the direction sought with a large enough effect; inconclusive = small, poorly fitted or top-dose-only effect, or another doubt; inactive = no such curve, though single readings can be large; an effect the other way counts as inactive or inconclusive.
# Key:
# [1] = qHTS for Inhibitors of the Aldehyde Dehydrogenase Family (ALDH1A2, ALDH1A3, ALDH2, ALDH3A1) (AID 2061307); note: nearly all actives have a fitted effect of over 50% in size; for potency: test system not described further here; potency is the fitted concentration of half-maximal effect
# [2] = target: Retinaldehyde dehydrogenase 3 (Homo sapiens) (UniProt P47895); assay: qHTS for Inhibitors of the Aldehyde Dehydrogenase Family (ALDH1A3) Confirmatory screens (AID 2061311); note: nearly all actives have a fitted effect of over 60% in size; note: potency is the fitted concentration of half-maximal effect
# [3] = target: Aldehyde dehydrogenase 1A1 (Homo sapiens) (UniProt P00352); assay: qHTS for Inhibitors of the Aldehyde Dehydrogenase Family (ALDH1A1) Confirmatory screens (AID 2061316); note: nearly all actives have a fitted effect of over 65% in size; note: potency is the fitted concentration of half-maximal effect
# [4] = target: Retinal dehydrogenase 2 (Homo sapiens) (UniProt O94788); assay: qHTS for Inhibitors of the Aldehyde Dehydrogenase Family (ALDH1A2) Confirmation screens (AID 2061314); note: nearly all actives have a fitted effect of over 65% in size; note: potency is the fitted concentration of half-maximal effect
# [5] = target: Retinaldehyde dehydrogenase 3 (Homo sapiens) (UniProt P47895); assay: qHTS for Inhibitors of the Aldehyde Dehydrogenase Family (ALDH1A3) Primary screen (AID 2061315)
# [6] = target: Aldehyde dehydrogenase, mitochondrial (Homo sapiens) (UniProt P05091); assay: qHTS for Inhibitors of the Aldehyde Dehydrogenase Family (ALDH2) Primary screen (AID 2061308); note: nearly all actives have a fitted effect of over 55% in size
structure (smiles),measurement,setting,value
CN(C)CCCNc1cc(O)c2ncccc2c1,Potency,[1],inactive
same,Potency,[2],1.42 µM (active)
same,Potency,[3],4 µM (active)
Cc1cc(N(C)S(=O)(=O)c2ccc(NC(=O)Cc3ccc(Cl)c(Cl)c3)cc2)no1,Potency,[1],25.2 µM (active)
same,Potency,[4],inactive
same,Potency,[3],12.7 µM (active)
C#CCOc1ccc(-c2no[n+]([O-])c2C#N)cc1,Potency,[1],11.3 µM (active)
same,Potency,[4],7.98 µM (active)
same,Potency,[5],inactive
Cc1ccc(C)n1-c1cccc(C(=O)O)c1,Potency,[1],5.65 µM (active)
same,Potency,[5],inactive
C[C@@H](CO)Nc1cc2c(cc1[S+](=O)([O-])Nc1ccc(Cl)c(Cl)c1)CCC(=O)N2,Potency,[1],inactive
same,Potency,[2],inactive
same,Potency,[5],inactive
same,Potency,[3],inactive
Cc1ccnc(NC(=S)N2CCNCC2)c1,Potency,[1],inactive
same,Potency,[4],inactive
O=C(N/N=C/c1ccc(Sc2ccccn2)o1)c1ccccc1,Potency,[1],5.65 µM (active)
same,Potency,[4],inactive
CCOC(=O)c1ccc(-c2ccc3ncnc(NCc4ccc(C)o4)c3c2)o1,Potency,[1],inactive
same,Potency,[4],12.7 µM (active)
same,Potency,[5],inactive
C[C@@H](O)c1ccc(-c2ccc3ncnc(NCc4cccs4)c3c2)o1,Potency,[1],inactive
same,Potency,[5],inactive
COc1ccc(NC(=O)c2cccnc2)cc1S(=O)(=O)Nc1ccc(Br)cc1,Potency,[1],inactive
same,Potency,[5],inactive
COc1ccc(C2=NS(=O)(=O)N(C)C(C(=O)Nc3ccc(OC(F)(F)F)cc3)=C2)cc1,Potency,[1],7.94 µM (active)
same,Potency,[4],inactive
Cc1ccnc(NC(=S)N2CCN(c3ccc(Cl)cc3Cl)CC2)c1,Potency,[1],inactive
same,Potency,[4],11.3 µM (active)
same,Potency,[3],7.98 µM (active)
CCC(=O)NC(c1ccco1)c1cc(Cl)c2ccccc2c1O (stereo not drawn),Potency,[6],inactive
CN(C)c1cnc2c(O)ccc([S+](=O)([O-])Nc3ccccc3F)c2c1,Potency,[6],inactive
Nc1ccccc1C(=O)NCc1ccco1,Potency,[1],inactive
same,Potency,[5],inactive
COc1ccnc(NC(=S)N2CCN(c3ccc(Cl)cc3Cl)CC2)c1,Potency,[1],11.2 µM (active)
same,Potency,[3],5.65 µM (active)
Cn1c2cc(Br)sc2c2cnn(Cc3c(F)cccc3Cl)c(=O)c21,Potency,[6],inactive
CC(O)c1ccc(-c2ccc3ncnc(NCc4nccs4)c3c2)o1 (stereo not drawn),Potency,[1],inactive
same,Potency,[5],inactive
same,Potency,[3],10.1 µM (active)
COc1cccc(Cn2ncc3c4sc(B(O)O)cc4n(C)c3c2=O)c1,Potency,[6],inactive
NC(Cc1c[nH]c2ccc(O)cc12)C(=O)O (stereo not drawn),Potency,[6],inactive
CS(=O)(=O)c1cccc(-c2csc(N3CCC(C(N)=O)CC3)n2)c1,Potency,[6],inactive
CC(=O)c1ccc(N2CCN(C(=O)c3ccc4c(c3)CCC(=O)N4)CC2)cc1,Potency,[6],inactive
CC(=O)Nc1sc2c(c1-c1ccc(C#N)cc1)CCNC2,Potency,[1],inactive
same,Potency,[5],inactive
same,Potency,[3],inactive
OC/C=C/c1ccc(O[C@@H]2O[C@H](CO)[C@@H](O)[C@H](O)[C@H]2O)cc1,Potency,[6],inactive
CC(=O)Nc1sc2c(c1-c1ccc(N[S+](C)(=O)[O-])cc1)CCNC2,Potency,[6],inactive
Fc1ccccc1-c1nc(-c2ccccc2)no1,Potency,[6],inactive
O=[N+]([O-])c1ccc(S(=O)(=O)Nc2cnc3ccccc3c2)cc1,Potency,[1],inactive
same,Potency,[5],inactive
same,Potency,[3],inactive
Cc1ccc(CN(C)c2ncnc3ccc(-c4ccc5c(c4)OCO5)cc23)o1,Potency,[1],15.8 µM (active)
same,Potency,[5],inactive
same,Potency,[3],8.96 µM (active)
CN1CCN(c2ccc(-c3cc(O)c4ncccc4c3)cc2)CC1,Potency,[6],inactive
Oc1ccc(CNc2ccccc2C(F)(F)F)c2cccnc12,Potency,[6],inactive
CCc1ccc(NC(=O)C(=O)NNC(=O)c2cccs2)cc1,Potency,[6],inactive
Oc1cc(Nc2ccc(N3CCCCC3)cc2)cc2cccnc12,Potency,[6],inactive
CCOCCCNC(=O)Nc1cc(C(=O)NCc2ccc(C(C)C)cc2)ccc1N1CCCC1,Potency,[1],0.726 µM (active)
same,Potency,[3],2.89 µM (active)
Cc1ccnc(NC(=S)N2CCN(c3cccc(C(F)(F)F)n3)CC2)c1,Potency,[6],inactive
C=C1/C(=C/C=C2\CCC[C@]3(C)[C@@H]([C@H](C)/C=C/[C@@H](C)C(C)C)CC[C@@H]23)C[C@@H](O)C[C@@H]1O,Potency,[6],inactive
CN1CCc2ccc3c4c2[C@]1(C)Cc1cccc(c1-4)OCO3,Potency,[6],inactive
CC(C)(C)c1ccc(-c2nnc(NC(=O)Nc3ccc4ccccc4c3)s2)cc1,Potency,[1],10.1 µM (active)
same,Potency,[5],inactive
same,Potency,[3],11.3 µM (active)
O=S(=O)(Nc1cccc2cccnc12)c1ccc2ccccc2c1,Potency,[6],inactive
C/C(=C\c1ccc(F)cc1)C1Nc2cccc3cccc(c23)N1,Potency,[6],inactive
Cc1ccc(-c2ccc(=O)n(CC(=O)NCc3ccccc3)n2)cc1,Potency,[6],inactive
CC(C)(C)NS(=O)(=O)c1cccc(Nc2nn3c(=O)c4ccccc4nc3s2)c1,Potency,[1],22.5 µM (active)
same,Potency,[5],inactive
same,Potency,[3],11.3 µM (active)
C=C1/C(=C/C=C2\CCC[C@]3(C)[C@@H]([C@H](C)/C=C/[C@H](O)C4CC4)CC[C@@H]23)C[C@@H](O)C[C@@H]1O,Potency,[6],inactive
Cc1ccc(C2Nc3cccc4cccc(c34)N2)s1,Potency,[6],inactive
Cc1cc(C)nc(NC(=S)N2CCN(c3ccc(F)c(Cl)c3)CC2)c1,Potency,[1],7.08 µM (active)
same,Potency,[5],inactive
same,Potency,[3],6.34 µM (active)
Cc1cccc2c1NC(=O)/C2=C/c1cc(Cl)c(O)c(Cl)c1,Potency,[1],4 µM (active)
same,Potency,[5],inactive
Cc1ccnc(NC(=S)N2CCC(c3cccc(C(F)(F)F)c3)CC2)c1,Potency,[6],inactive
O=C1c2ccccc2C(=O)N1c1cccc(=O)[nH]1,Potency,[1],inactive
same,Potency,[5],inactive
same,Potency,[3],inactive
C/C(=C\c1ccccc1)C1Nc2cccc3cccc(c23)N1,Potency,[6],inactive
COc1ccnc(NC(=S)N2CCN(c3cccc(Cl)c3Cl)CC2)c1,Potency,[1],10 µM (active)
same,Potency,[3],4 µM (active)
COc1ccc(C2c3c(N)nc(CCc4ccccc4)nc3Oc3ccc4ccccc4c32)cc1OC (stereo not drawn),Potency,[1],inactive
same,Potency,[5],inactive
CC(=O)NC(c1cc(Cl)c2ccccc2c1O)C1CC1 (stereo not drawn),Potency,[6],inactive
CC(C)(C)OC(=O)N1CCN(c2ccc(NCc3ccc4c(c3)OCO4)cc2)CC1,Potency,[6],inactive
Nc1cccc(CNc2ccc(S(=O)(=O)Nc3nccs3)cc2)c1O,"activity change, negative = inhibition",[6],2.56% [at 11.2 µM]
same,Potency,[2],10.1 µM (active)
same,Potency,[4],inactive
same,"activity change, negative = inhibition",[5],-14.8% [at 11.2 µM]
same,Potency,[3],11.3 µM (active)
